Source: PubChem
Rows were chosen to be rich in hits. Some 2.4% of all compounds tested hit in one or more screens of this group.
JNK3 blocker – inhibitors of human JNK3 kinase; purified JNK3 kinase activity, HTS; inhibition, % at 8 µM; actives 0.61% (n = 60,000); in the data active = inhibition above about 17%;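 also: 0% = DMSO and 100% = reference inhibitor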
FAK blocker – FAK (human) kinase inhibition | Q05397 | biochemical FAK kinase activity assay | AID 727 | actives 0.84% (n = 97,000) | inhibition, %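 (tested at 7 µM)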; in the data active = inhibition above about 19%;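 also: 0% = DMSO and 100% = reference compound high control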
Pyk2 oligo antag – antagonists of human Pyk2 oligomerization; Q293 cells, Pyk2 FERM NanoBiT luminescence; active compounds read low; z-score (the deposit names both 25 µM and 10 µM); actives 0.83% (n = 99,000); AID 1347419;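 active = Z-score of -3 or lower, scaled per plate to the spread of control and sample wells; inactive = z-score above -3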;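 also: negative z-score means lost luminescence so less FERM oligomerization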
Target sequence (Q14289 whole entry, looked up): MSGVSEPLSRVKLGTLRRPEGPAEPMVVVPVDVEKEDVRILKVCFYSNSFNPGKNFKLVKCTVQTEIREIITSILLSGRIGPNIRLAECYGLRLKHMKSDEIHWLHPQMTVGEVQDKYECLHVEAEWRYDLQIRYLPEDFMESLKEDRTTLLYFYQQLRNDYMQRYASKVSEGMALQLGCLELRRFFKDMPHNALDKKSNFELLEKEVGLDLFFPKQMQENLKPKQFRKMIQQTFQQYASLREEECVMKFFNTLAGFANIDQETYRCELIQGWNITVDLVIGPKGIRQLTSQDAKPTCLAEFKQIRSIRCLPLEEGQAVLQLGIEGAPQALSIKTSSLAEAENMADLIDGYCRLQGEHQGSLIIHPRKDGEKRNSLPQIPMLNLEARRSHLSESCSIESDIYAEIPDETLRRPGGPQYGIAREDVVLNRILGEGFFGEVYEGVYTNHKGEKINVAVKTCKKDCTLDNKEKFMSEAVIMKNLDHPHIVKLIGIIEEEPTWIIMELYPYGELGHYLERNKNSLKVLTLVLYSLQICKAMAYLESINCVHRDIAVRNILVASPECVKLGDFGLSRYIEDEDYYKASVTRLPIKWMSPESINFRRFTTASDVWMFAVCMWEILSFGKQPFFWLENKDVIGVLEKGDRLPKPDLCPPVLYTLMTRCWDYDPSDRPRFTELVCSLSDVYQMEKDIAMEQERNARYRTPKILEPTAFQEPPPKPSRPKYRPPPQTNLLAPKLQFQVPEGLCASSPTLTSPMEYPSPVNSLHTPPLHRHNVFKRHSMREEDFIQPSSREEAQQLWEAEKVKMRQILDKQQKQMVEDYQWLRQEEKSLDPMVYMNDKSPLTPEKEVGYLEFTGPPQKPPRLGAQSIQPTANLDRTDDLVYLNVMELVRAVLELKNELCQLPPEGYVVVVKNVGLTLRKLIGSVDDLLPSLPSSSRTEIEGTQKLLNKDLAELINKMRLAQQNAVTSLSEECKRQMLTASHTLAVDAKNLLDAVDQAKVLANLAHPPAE
IL1B NFkB inh – blocks IL-1B driven NFkB nuclear translocation in HUVEC cells; HUVEC IL-1B NFkB p65 nuclear translocation imaging; inhibition, % at 2 µM; actives 0.43% (n = 94,000);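 active = inhibition above about 30% together with a positive call from visual inspection of the well image, limit read from the data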;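 also: nuclear over cytoplasmic p65 intensity ratio measured by imaging; 0% = IL-1B stimulated DMSO wells and 100% = unstimulated DMSO wells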
HUVEC tox IL1B – HUVEC cytotoxicity counter-screen, IL-1B stimulated. AID 845. cell count reduction, % at 2 µM. HUVEC cell count loss, Hoechst imaging. actives 0.41% (n = 94,000);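 active = cell count reduction more than 3 SD above the screen-wide mean, cut at about 70% in these data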;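 also: normalized per plate to untreated control cells as the no-loss baseline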
NFkB transloc pot – enhances IL-1B driven NFkB nuclear translocation | HUVEC IL-1B NFkB p65 nuclear translocation imaging | actives 0.3% (n = 94,000) | activation, % at 2 µM;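 active = activation above 40%, about the mean plus 3 SD, also judged a hit on visual image review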;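 also: percent activation is computed from the nuclear over cytoplasmic p65 intensity ratio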
Starred values were filed as active, the others as inactive; nt = not tested or not shown.

SMILES | JNK3 blocker | FAK blocker | Pyk2 oligo antag | IL1B NFkB inh | HUVEC tox IL1B | NFkB transloc pot
CCOc1cc2[nH]c(=S)n(CCCCC(=O)NCc3ccco3)c(=O)c2cc1OCC | nt | nt | 1 | nt | nt | nt
CCOC(=O)c1cnn(-c2ccccc2)c1-n1cccc1C(=O)C(=O)Nc1ccc(OC)cc1 | nt | -2 | -0.51 | -9 | 94* | 9
Cc1ccc(CCP(=O)(O)CN2CCCCC2)cn1 | -1 | nt | nt | nt | nt | nt
CCOC(=O)c1c(NC(=O)CN2CCCCC2)sc2c1CCC(C=O)=C2Cl | nt | -2 | -3.1* | 7 | 8 | -7
CCN(CC(=O)Nc1ccc2c(c1)OC(F)(F)O2)Cc1nc2ccccc2c(=O)[nH]1 | nt | 1 | -3.9* | 12 | 10 | -12
O=C(NCCc1cccs1)C1CC(c2ccccc2[N+](=O)[O-])=NO1 (centres undefined) | nt | -1 | nt | 1 | -24 | -1
COC(=O)c1ccc(-c2ccco2)n1Cc1cccc(C)c1 | nt | 0 | 0.24 | -24 | 2 | 24
Cc1cc(NS(=O)(=O)c2ccc(NC(=O)CCCOc3ccc(Cl)cc3)cc2)no1 | 8 | -3 | 0.54 | 9 | -30 | -9
O=C(CCSc1nc(-c2ccco2)cc(C(F)(F)F)n1)NCc1cccs1 | nt | 2 | 0.17 | -47 | -40 | 47*
CC(C)OC(=O)c1cn(-c2ccccc2)nc1-c1ccco1 | 1 | 1 | 0.13 | 8 | 9 | -8
O=C(CO)N/N=C/c1ccc(Cl)cc1 | nt | 1 | -0.13 | -2 | -10 | 2
Cc1ccc(C(=O)CSc2nc(C)cc(C)c2C(N)=O)cc1 | nt | -3 | 0.63 | 6 | -35 | -6
CC1CCN(C(=O)/C(=C/c2ccccc2Cl)c2ccccc2)CC1 | nt | 6 | -3.9* | 3 | 11 | -3
CCOc1cc(-c2c(C#N)c(=O)[nH]c3c2c(C)nn3-c2ccc(F)cc2)ccc1O | -1 | nt | -1.3 | nt | nt | nt
CCCCC1CCC(C(=O)Nc2ccc(S(=O)(=O)Nc3nccs3)cc2)CC1 (centres undefined) | nt | -1 | 2.2 | 9 | -8 | -9
N#CCCSc1ncnc2c1oc1ccccc12 | 28* | 0 | 0.8 | -5 | -6 | 5
COc1cccc(-c2nnc(NC(=O)c3ccc(S(=O)(=O)N4CC(C)OC(C)C4)cc3)o2)c1 (centres undefined) | 2 | 9 | -4.1* | 0 | 3 | 0
C=CCn1c(SCC(=O)Nc2sc(C)c(C)c2C(=O)OCC)nnc1-c1sc(N)nc1C | 9 | 0 | -4.5* | 2 | -15 | -2
NS(=O)(=O)c1ccc(NC(=O)COC(=O)CCC2CCCCC2)cc1 | nt | nt | 0.8 | nt | nt | nt
COC(=O)CSC1=C(C#N)C(c2ccsc2)CC(=O)N1 (centres undefined) | nt | 2 | 0.32 | 7 | 26 | -7
CCCCCCNC(=O)c1cc(-c2ccco2)nc2ccccc12 | nt | 20* | 0.04 | -10 | -4 | 10
CCc1ccc(NSc2ccccc2[N+](=O)[O-])cc1 | nt | 5 | -3* | -1 | 21 | 1
N#Cc1cccc(C(c2nnnn2C2CCCC2)N2CCC(Cc3ccccc3)CC2)c1 (centres undefined) | nt | 0 | -4.4* | -3 | 24 | 3
O=C(NCCN1CCOCC1)c1cc2n(n1)C(C(F)(F)F)CC(c1ccc(F)cc1)N2 (centres undefined) | 10 | 1 | 0.26 | -1 | 20 | 1
CCOc1cccc(NC(=O)C2CCCN(S(=O)(=O)c3ccc(-n4cnnn4)cc3)C2)c1 (centres undefined) | 21* | -3 | 0.88 | 8 | -19 | -8
SMILES | JNK3 blocker | FAK blocker | Pyk2 oligo antag | IL1B NFkB inh | HUVEC tox IL1B | NFkB transloc pot
CC1CCCN(S(=O)(=O)c2ccc(C(=O)Nc3nnc(-c4ccccc4Cl)o3)cc2)C1 (centres undefined) | -1 | -1 | -3.8* | -2 | 1 | 2
O=C(O)CSc1ncnc2c1oc1ccccc12 | nt | -2 | 0.82 | 0 | -18 | 0
O=C(Nn1c(O)c(C=C2N=c3ccccc3=N2)sc1=S)c1ccccc1 | nt | 4 | -0.48 | -17 | 88* | 17
COc1ccc(-c2nn(-c3ccccc3)cc2/C=N/NC(=O)c2ccc(Br)o2)cc1 | nt | -1 | -3.1* | -2 | -22 | 2
COc1ccc(NC(=O)C2CCC(CNc3c(N4CCC(C)CC4)c(=O)c3=O)CC2)cc1OC (centres undefined) | nt | -5 | nt | 5 | 0 | -5
COc1ccc(NC(=O)c2ccc(COc3ccccc3Br)o2)cc1OC | 6 | 0 | 0.22 | -11 | 9 | 11
O=C(Nc1cccc(Br)c1)c1ccc(Cl)c(S(=O)(=O)N2CCOCC2)c1 | nt | 2 | -2.6 | 13 | 12 | -13
CN(C)c1ccc2c(c1)OC(N)=C(C#N)C2c1cccc(F)c1 (centres undefined) | -2 | nt | -3.1* | nt | nt | nt
Cc1sc2nc(CN(Cc3ccccc3)C(=O)NC3CCCCC3)[nH]c(=O)c2c1C | nt | 1 | -3* | -10 | -27 | 10
Cc1c(Cl)cccc1NC(=O)CN1CCC(C(O)(c2ccccc2)c2ccccc2)CC1 | nt | 3 | 0.39 | 49* | -9 | -49
CCCn1c(SCC(=O)NCc2ccco2)nc2c1c(=O)n(C)c(=O)n2C | -4 | -1 | 0.03 | 8 | 81* | -8
c1ccc(-n2cnc3cc(NCc4ccccn4)ccc32)cc1 | 2 | 7 | -3.4* | 9 | -6 | -9
O=C/C(=C\Nc1ccc(Cl)cn1)c1nc2cc(Cl)ccc2o1 | nt | 4 | 1.3 | -50 | -8 | 50*
CC(C)(C)C1CCc2c(sc(NC(=O)c3cccs3)c2C(N)=O)C1 (centres undefined) | nt | 1 | -0.21 | -3 | -28 | 3
CC(C)CCNC(=O)C(c1ccco1)N(Cc1cccs1)C(=O)Cn1nnc2ccccc21 (centres undefined) | -2 | nt | -3.1* | nt | nt | nt
COc1cc(CNCCO)ccc1OCC(=O)Nc1ccc(Br)cc1 | 0 | 6 | -0.06 | -18 | -10 | 18
CCCn1c(C)nc2c(c1=O)c1nc3ccccc3nc1n2-c1ccc2c(c1)OCCO2 | -5 | nt | nt | nt | nt | nt
CCN(CC)C(=O)CSc1nc(O)c(Cc2ccccc2)c(=O)n1-c1ccccc1 | nt | -8 | -0.19 | -2 | -14 | 2
CCOc1cc(/C=C(\C#N)c2[nH]nc(N)c2C#N)ccc1O | nt | 7 | -3.1* | -1 | 10 | 1
CCN1C(=O)/C(=C/N(C(C)=O)c2ccccc2)N(c2ccccc2)C1=S | nt | -2 | -0.23 | 43* | -29 | -43
CC(C)n1c(SCCCc2ccccc2)nc2c1c(=O)[nH]c(=O)n2C | 1 | 0 | nt | 38* | 11 | -38
COc1cccc(NC(=O)COC(=O)c2c3c(nc4ccccc24)CCC(C)C3)c1 (centres undefined) | nt | -3 | -4.7* | -10 | -10 | 10
O=C(Nc1nccs1)C1Cc2ccccc2CN1S(=O)(=O)c1ccc(F)cc1 (centres undefined) | nt | -1 | -1.7 | 4 | -6 | -4
COc1cc(SC)ccc1C(=O)Nc1ccc2c(c1)OCCO2 | -4 | 3 | -1.5 | -45 | -38 | 45*
Cc1ccc(S(=O)(=O)Nc2nncs2)cc1 | -7 | 1 | -0.11 | -55 | -30 | 55*
CCC(C)(C)NC(=O)Cc1ccccc1OC | nt | -1 | 0.38 | -4 | 9 | 4
CC1CN(Cc2nc3c(c(=O)n(C)c(=O)n3C)n2Cc2ccc(Cl)cc2)CC(C)O1 (centres undefined) | -6 | nt | nt | nt | nt | nt
